Screens from PubChem BioAssay.
TWEAK-Fn14 inh – TWEAK-Fn14 signaling inhibition. 2% of 360,000 active. inhibition, % at 10 µM. TWEAK-stimulated Fn14 reporter cells, luciferase luminescence, 8 h; in the data active = inhibition above about 50%
LGR2 inh – blocks bursicon-induced cAMP signaling via Drosophila LGR2; HEK293 LGR2, CRE-luciferase, bursicon-stimulated, 4 h; inhibition, % at 9.99 µM; 0.35% of 380,000 active;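 active = drop in luminescence signal, shown as inhibition above about 50% in the replicate tests, limit read from the data, passing the limit was not always enough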;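 note: agonist challenge used bursicon conditioned medium at about half maximal strength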
HIF-2a inh – inhibitors of HIF-2a. inhibition, % at 18.8 µM. 786-0 RCC cells HIF-2a reporter, luciferase luminescence, overnight. 0.72% of 360,000 active;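 active = inhibition of the luminescence signal of 40% or more relative to plate controls, in a single-dose primary screen at 18.75 µM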
hiPSC survival – hiPSC single-cell survival enhancement. 0.044% of 360,000 active. AID 602274. ATPlite luminescence; 100% = ROCK inhibitor wells, 0% = DMSO. survival enhancement, % at 20 µM; in the data active = survival enhancement above about 18%;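 note: cells exposed to compounds for 16 hours before the ATP read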
KKLEB tox – reduces viability of KKLEB cystic fibrosis airway cells; activity change (cytotoxicity), % at 5 µM; 0.36% of 360,000 active; KKLEB CF airway cells viability, ATPlite luminescence, overnight; active compounds read low; cells stimulated with P. aeruginosa culture filtrate;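 active = corrected activity change at or below -50% at 5 µM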
CF NFkB inh – blocks PAF-induced NF-kB reporter in cystic fibrosis cells. inhibition, % at 5 µM. AID 588850. KKLEB NF-kB-GFP reporter, GFP fluorescence overnight. 0.86% of 360,000 active;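 active = at least 50% inhibition at 5 µM, scaled per plate between neutral and stimulator controls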;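 note: PAF is a Pseudomonas aeruginosa culture filtrate used as stimulus; plate controls were PAF-stimulated DMSO wells for no effect and unstimulated DMSO wells for full effect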
* marks the source's active call; other numbers are inactive results. An excerpt weighted towards active compounds, which were near 2.3% of everything screened.

How did CN(C)S(=O)(=O)c1ccc(Cl)c(NC(=O)CSc2nc3c(cc2C#N)C(=O)CC(C)(C)C3)c1 do in these assays?
TWEAK-Fn14 inh: 13; LGR2 inh: 10; HIF-2a inh: 17; hiPSC survival: 4; KKLEB tox: -4; CF NFkB inh: 28

Results for COc1ccc(C(=O)N/N=C/c2cccc3cccnc23)cc1 ?
TWEAK-Fn14 inh: 105*; HIF-2a inh: -31; hiPSC survival: 0; KKLEB tox: 2; CF NFkB inh: 13

How did COc1cc(C(=O)Nc2ccc3c(c2)Cc2cc(NC(=O)c4cc(OC)c(OC)c(OC)c4)ccc2-3)cc(OC)c1OC do in these assays?
TWEAK-Fn14 inh: -39; LGR2 inh: 20; HIF-2a inh: 5; hiPSC survival: -1; KKLEB tox: -77*; CF NFkB inh: 68*

How did CCCCC1C(=O)N(c2ccccc2)N(c2ccc(O)cc2)C1=O (configuration not stated) do in these assays?
TWEAK-Fn14 inh: 84*; HIF-2a inh: 95*; hiPSC survival: -3; KKLEB tox: 29; CF NFkB inh: 82*

What do the screens show for `COc1ccc(-c2ccc3c(c2)O[C@H](CN(C)C)[C@H](C)CN([C@H](C)CO)S3(=O)=O)cc1`?
LGR2 inh: 9

How did CCCOc1ccc(/C=N/Nc2cccc([N+](=O)[O-])c2)c(O)c1 do in these assays?
TWEAK-Fn14 inh: -9; LGR2 inh: -80; HIF-2a inh: -265; hiPSC survival: -1; KKLEB tox: -8; CF NFkB inh: -3

What do the screens show for `COc1ccc(CN(C)C[C@H]2Oc3c(NC(=O)C4CC4)cccc3C(=O)N([C@@H](C)CO)C[C@@H]2C)cc1`?
LGR2 inh: 19

What do the screens show for `O=C(Nc1cc(Cl)cc(Cl)c1)c1ccc(Cn2c(=O)[nH]c3ccsc3c2=O)cc1`?
TWEAK-Fn14 inh: -43; HIF-2a inh: 0; hiPSC survival: 2; KKLEB tox: -50*; CF NFkB inh: 54*

How did Cc1ccc(NC(=O)c2nc[nH]c2C(=O)NCCCCCCNC(=O)c2[nH]cnc2C(=O)Nc2ccc(C)cc2)cc1 do in these assays?
TWEAK-Fn14 inh: 13; LGR2 inh: 6; HIF-2a inh: 1; hiPSC survival: -1; KKLEB tox: 4; CF NFkB inh: 4

How did O=[N+]([O-])CC(c1ccccc1)c1c[nH]c2ccccc12 (configuration not stated) do in these assays?
TWEAK-Fn14 inh: 2; LGR2 inh: 6; HIF-2a inh: 13; hiPSC survival: -1; KKLEB tox: 2; CF NFkB inh: 8

Results for O=C(Nc1nc2ccc(F)cc2s1)c1cccc(S(=O)(=O)N2CCc3ccccc32)c1 ?
TWEAK-Fn14 inh: 57*; LGR2 inh: 3; HIF-2a inh: -96; hiPSC survival: -2; KKLEB tox: 11; CF NFkB inh: -7

What do the screens show for `C[C@H](CO)N1C[C@H](C)[C@@H](CN(C)Cc2ccc(-c3ccccc3)cc2)Oc2ccc(NS(=O)(=O)c3ccc(Cl)cc3)cc2CC1=O`?
LGR2 inh: 6

Results for CC(C)CC(N)c1csc(NC(=O)Nc2ccccc2Cc2ccccc2)n1 (configuration not stated) ?
TWEAK-Fn14 inh: -12; LGR2 inh: -5; HIF-2a inh: -3; hiPSC survival: -6; KKLEB tox: -9; CF NFkB inh: -2

Results for CC(C)[C@H]1COCc2cn(nn2)CC[C@H](Cc2ccccc2)C(=O)N1 ?
LGR2 inh: -3

How did COc1ccc2nc(NC(=O)C3CCN(S(=O)(=O)c4cccs4)CC3)sc2c1 do in these assays?
TWEAK-Fn14 inh: 55*; HIF-2a inh: 6; hiPSC survival: -1; KKLEB tox: -10; CF NFkB inh: 20

How did CCCN1C[C@H](C)[C@H](OC)CN(C)C(=O)c2cc(NC(=O)Nc3c(C)noc3C)ccc2OC[C@@H]1C do in these assays?
LGR2 inh: -1

What do the screens show for `Cc1cc2nc(-c3ccc(SCC(=O)N4CCc5ccccc54)nc3)[nH]c2cc1C`?
TWEAK-Fn14 inh: 10; LGR2 inh: -38; HIF-2a inh: -211; hiPSC survival: -5; KKLEB tox: -52*; CF NFkB inh: 29

Results for O=C(NC(=S)Nc1nc2ccc(F)cc2s1)c1ccco1 ?
TWEAK-Fn14 inh: -4; LGR2 inh: -18; HIF-2a inh: -212; hiPSC survival: -2; KKLEB tox: -71*; CF NFkB inh: -20

How did CC(C)(C)c1ccc(-c2nnc3sc(-c4ccccn4)nn23)cc1 do in these assays?
TWEAK-Fn14 inh: 74*; LGR2 inh: 14; HIF-2a inh: 11; hiPSC survival: 2; KKLEB tox: 11; CF NFkB inh: 6

How did COc1ccc(NC(=O)c2cccc3c2C(=O)c2ccc(-c4ccc(F)cc4OCc4ccccc4)cc2S3(=O)=O)cc1 do in these assays?
TWEAK-Fn14 inh: -46; LGR2 inh: 10; HIF-2a inh: -31; hiPSC survival: 1; KKLEB tox: -57*; CF NFkB inh: 46

What do the screens show for `C[C@H]1CN([C@@H](C)CO)C(=O)c2cc(C3=CCCCC3)cnc2O[C@H]1CN(C)C(=O)c1ccncc1`?
LGR2 inh: 10

What do the screens show for `C[C@@H]1CN([C@@H](C)CO)C(=O)c2cc(NC(=O)NC3CCCCC3)ccc2O[C@H]1CN(C)Cc1ccc(C(=O)O)cc1`?
LGR2 inh: 1

How did N=c1oc2cc(O)ccc2cc1C(=O)Nc1ccc(Br)cc1 do in these assays?
TWEAK-Fn14 inh: 72*; LGR2 inh: -85; HIF-2a inh: -85; hiPSC survival: 1; KKLEB tox: -12; CF NFkB inh: 15

What do the screens show for `COc1ccc(/C=C2\SC(=S)N(CCC(=O)Nc3ccccc3C(=O)O)C2=O)cc1`?
TWEAK-Fn14 inh: 24; LGR2 inh: 13; HIF-2a inh: 71*; hiPSC survival: -1; KKLEB tox: 2; CF NFkB inh: 2

What do the screens show for `CC(C)(C)[S@](=O)N1Cc2cc(C(=O)NCc3ccccc3F)nc(-c3cccc(-c4cccnc4)c3)c2[C@@H]1CCO`?
LGR2 inh: -14

How did C[C@H](CO)N1C[C@H](C)[C@@H](CN(C)C(=O)C2CCCCC2)Oc2ncc(C#CC3CC3)cc2C1=O do in these assays?
LGR2 inh: -9

How did O=C(C[C@H]1C[C@H]2c3cc(NC(=O)C4CCOCC4)ccc3O[C@H]2[C@H](CO)O1)NCc1ccccc1 do in these assays?
LGR2 inh: -9

How did CC1=NN(c2nc(-c3ccc(C)cc3)cs2)C(=O)C1N=Nc1ccccc1O (configuration not stated) do in these assays?
TWEAK-Fn14 inh: 62*; LGR2 inh: -7; HIF-2a inh: -32; hiPSC survival: -1; KKLEB tox: 14; CF NFkB inh: -14

What do the screens show for `COc1ccc(CCNC(=O)CNS(=O)(=O)c2ccc(Cl)cc2)cc1`?
TWEAK-Fn14 inh: -11; LGR2 inh: 1; HIF-2a inh: 13; hiPSC survival: 1; KKLEB tox: 0; CF NFkB inh: 5

Results for CC(C)(C)OC(=O)NCCc1nnc(S(=O)(=O)Cc2ccc(Cl)cc2Cl)o1 ?
TWEAK-Fn14 inh: 19; HIF-2a inh: 3; hiPSC survival: -1; KKLEB tox: -12; CF NFkB inh: 60*
